A selection: hits, their analogues and other compounds. The true share with any hit is near 1.3%.
COUP-TFII inh: inhibitors of human COUP-TFII (NR2F2); P24468; HEK293T NGFI-A luciferase reporter, luminescence; inhibition, % at 8.6 µM; 370,000 tested, 0.7% active;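 active means inhibition above a per-plate cutoff, mean inhibition of test wells between control levels plus 3 SD, cut at about 38% in these data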;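 further: cells cotransfected with COUP-TFII expression vector driving the NGFI-A reporter; 0% = median of COUP-TF2 test wells and 100% = reporter-only cells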
SRC3 inh: inhibits human SRC3 coactivator; 360,000 tested, 0.17% active; HEK293 GAL4-SRC3 luciferase reporter, luminescence; inhibition, % at 3.6 µM; AID 588352;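 active means inhibition above a per-campaign cutoff, the mean of all compounds plus 3 SD, cut at about 60% in these data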;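 further: 0% = DMSO-treated cells and 100% = gossypol-treated cells at 36 µM; higher means less SRC3-driven luciferase light from the GAL4 reporter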
NCOA2 inhibitor: human SRC2 (NCOA2) inhibition; Q15596; HEK293 GAL4-SRC2 luciferase reporter, luminescence; inhibition, % at 9 µM; 370,000 tested, 0.17% active; AID 651957;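 active means inhibition above the mean inhibition of all tested compounds plus 3 SD, set per campaign, cut at about 52% in these data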;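 further: 0% = DMSO treated cells and 100% = cells given Gossypol at 36 µM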
NCOA1 inh: inhibits human SRC1 coactivator; 360,000 tested, 0.12% active; inhibition, % at 3.6 µM; Q15788; HEK293 GAL4-SRC1 luciferase reporter, luminescence; AID 588354;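 active means inhibition above the campaign mean plus 3 SD, with each screening campaign given its own cutoff, cut at about 60% in these data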;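 further: 0% = DMSO treated cells and 100% = gossypol at 36 µM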
Target sequence (Q15788 whole entry, looked up, the tested form may be a part): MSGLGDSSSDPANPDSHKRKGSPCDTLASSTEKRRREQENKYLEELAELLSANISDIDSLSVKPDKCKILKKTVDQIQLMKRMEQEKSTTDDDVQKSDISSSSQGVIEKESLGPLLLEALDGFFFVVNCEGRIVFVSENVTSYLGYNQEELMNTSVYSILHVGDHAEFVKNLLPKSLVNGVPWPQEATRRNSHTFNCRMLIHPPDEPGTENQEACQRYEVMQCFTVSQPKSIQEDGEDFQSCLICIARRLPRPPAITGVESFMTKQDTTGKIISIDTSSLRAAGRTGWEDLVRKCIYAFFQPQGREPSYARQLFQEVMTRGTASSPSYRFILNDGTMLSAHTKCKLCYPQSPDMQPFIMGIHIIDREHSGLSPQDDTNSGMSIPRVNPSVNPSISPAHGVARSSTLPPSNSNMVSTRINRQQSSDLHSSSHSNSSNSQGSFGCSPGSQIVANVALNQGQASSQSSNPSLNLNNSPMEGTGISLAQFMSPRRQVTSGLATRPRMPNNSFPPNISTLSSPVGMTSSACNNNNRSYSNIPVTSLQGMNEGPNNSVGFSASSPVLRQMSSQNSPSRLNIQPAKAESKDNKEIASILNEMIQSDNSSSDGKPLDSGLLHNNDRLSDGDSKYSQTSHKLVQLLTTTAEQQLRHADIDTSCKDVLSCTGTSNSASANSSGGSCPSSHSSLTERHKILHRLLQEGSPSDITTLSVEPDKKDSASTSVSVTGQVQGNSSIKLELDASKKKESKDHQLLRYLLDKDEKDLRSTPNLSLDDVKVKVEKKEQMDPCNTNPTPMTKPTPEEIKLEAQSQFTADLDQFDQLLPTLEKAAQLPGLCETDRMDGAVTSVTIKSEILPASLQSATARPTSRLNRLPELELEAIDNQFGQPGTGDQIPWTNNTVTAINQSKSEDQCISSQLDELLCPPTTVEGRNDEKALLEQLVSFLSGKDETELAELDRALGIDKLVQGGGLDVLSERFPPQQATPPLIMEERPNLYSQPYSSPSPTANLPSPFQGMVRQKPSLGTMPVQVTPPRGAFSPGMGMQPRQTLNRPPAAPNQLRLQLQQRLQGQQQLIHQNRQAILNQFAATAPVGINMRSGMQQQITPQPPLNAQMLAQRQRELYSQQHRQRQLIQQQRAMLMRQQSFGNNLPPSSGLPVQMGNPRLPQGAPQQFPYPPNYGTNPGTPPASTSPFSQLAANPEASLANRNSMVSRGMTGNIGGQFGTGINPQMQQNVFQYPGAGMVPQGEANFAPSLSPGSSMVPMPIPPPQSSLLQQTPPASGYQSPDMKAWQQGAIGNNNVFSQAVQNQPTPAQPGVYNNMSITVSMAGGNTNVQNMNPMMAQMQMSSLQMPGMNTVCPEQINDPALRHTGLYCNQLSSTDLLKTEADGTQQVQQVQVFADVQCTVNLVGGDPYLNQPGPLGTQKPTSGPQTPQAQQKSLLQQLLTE
Gli-Sufu block: Gli-Sufu pathway antagonism | inhibition, % at 5 µM | AID 588413 | 340,000 tested, 0.74% active | Sufu-KO-LIGHT fibroblasts, Gli luciferase reporter luminescence;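 active means inhibition above about 55%, limit read from the data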;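 further: 0% = DMSO-treated cells and 100% = wells with medium but no cells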
NR5A2 inv ag: suppresses constitutive activity of human LRH-1 | O00482 | HEK293T StAR-luciferase reporter, LRH-1 transfected, 24 h | inhibition, % at 3.6 µM | 360,000 tested, 0.13% active | AID 602396;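 active means inhibition above the mean inhibition of all tested compounds plus 3 SD, cut at about 73% in these data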;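 further: 0% = DMSO wells and 100% = reporter-only cells lacking LRH-1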
Gli-Sufu confirm: confirmation of Gli-SUFU pathway antagonists. shares compounds with Gli-Sufu block. inhibition, % at 5 µM. Sufu-KO-LIGHT cells, Gli luciferase reporter, luminescence. AID 602428. 2,500 tested, 40% active;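 active means mean inhibition at 5 µM reaching about 45%, limit read from the data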;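 further: plate controls were DMSO-treated cells for no effect and wells lacking cells for full effect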
SufuKO cytotox: cytotoxic in Gli-SUFU antagonist counter-screen; 2,500 tested, 32% active; cytotoxicity, % at 5 µM; Sufu-KO-LIGHT cells cytotoxicity, ATP luminescence; shares compounds with Gli-Sufu block;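 active means mean cytotoxicity at 5 µM above about 25%, limit read from the data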;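 further: cells exposed to compound overnight for roughly 16 to 18 hours; plate controls were DMSO wells with cells for no effect and medium without cells for full effect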
Wnt3a counter: inhibits Wnt3a reporter, counter-screen for Gli-SUFU antagonists; shares compounds with Gli-Sufu block; Wnt-LIGHT cells, Wnt3a-driven luciferase reporter, luminescence; inhibition, % at 6.25 µM; 2,500 tested, 20% active; AID 651995;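 active means mean inhibition above about 25%, limit read from the data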
* marks the source's active call; other numbers are inactive results; · = no result given.

SMILES	COUP-TFII inh	SRC3 inh	NCOA2 inhibitor	NCOA1 inh	Gli-Sufu block	NR5A2 inv ag	Gli-Sufu confirm	SufuKO cytotox	Wnt3a counter
COc1ccccc1Cc1c(C(C)(C)C)nc2c(C)cc(Br)cn12	6.7	·	-5.6	·	·	·	·	·	·
COc1cc(C(=O)NC2CCN(C)CC2)ccc1Nc1ncc2c(n1)N(CCc1ccccc1)CCC(=O)N2C	-90.4	23.1	-115.3	-29.3	75.2*	42.0	67.3*	2.8	-13.2
C#CCN(Cc1cccc(F)c1)C(=O)c1nnc2c3cc(F)ccc3n(S(=O)(=O)c3ccc(OC)cc3)c2n1	-16.4	·	-22.5	·	·	·	·	·	·
COc1ccccc1Nc1nc(-c2c(C)nc3ncccn23)cs1	13.2	14.9	11.7	12.9	55.0*	2.1	67.5*	59.2*	27.6*
COc1cccc(NC(=S)/C(=C(\[O-])c2cc(C)n(-c3ccccc3F)c2C)[n+]2ccc(N(C)C)cc2)c1	22.7	15.5	25.0	-5.8	60.4*	-5.4	57.4*	33.0*	17.7
CC1CCN(c2ccccc2NC(=S)NC(=O)c2ccc(-c3cccc([N+](=O)[O-])c3)o2)CC1	-9.1	-8.9	-32.0	-9.6	79.3*	-19.5	85.8*	32.4*	15.5
COc1cc2ccccc2nn1	-4.8	16.2	-12.9	0.1	6.0	2.5	·	·	·
O=C(O)CCc1ccc(S(=O)(=O)NCCc2ccccc2)cc1	3.0	-18.1	-0.4	-10.3	-0.2	-6.8	·	·	·
COc1cccc(C(=O)Nc2cc([N+](=O)[O-])ccc2N2CCN(C)CC2)c1	-5.1	6.2	-8.4	-2.5	53.9	21.5	15.6	0.8	-27.2
Cc1oc(-c2ccccc2F)nc1CS(=O)(=O)CC(=O)NCCCN1CCN(C)CC1	2.1	11.7	-12.8	-0.9	-1.8	-12.5	·	·	·
O=C(c1ccc(Oc2ccc([N+](=O)[O-])cc2Cl)cc1)N1CCCC1	-0.2	3.1	32.5	-5.3	-10.7	41.7	·	·	·
COc1ccc(Nc2nc(-c3c(C)nc4ncccn34)cs2)cc1	-106.6	-5.7	17.5	-20.5	71.1*	1.5	75.0*	65.7*	-70.1
Cc1ccc(Nc2nc(N)nc(CCl)n2)c(C)c1	-12.8	55.5	45.2	47.4	67.6*	46.3	·	·	·
COc1ccc(C(=O)c2cc([N+](=O)[O-])ccc2N2CCOCC2)cc1	-54.5	11.3	18.6	23.8	53.1	37.9	58.2*	62.2*	-15.0
CCOC(=O)c1c(NC(=O)C(=O)N/N=C/c2ccccc2O)sc2c1CCCCC2	2.6	15.9	-10.4	-16.4	69.9*	11.2	75.3*	17.1	20.4
CCCCCCCC[n+]1c(C)n(-c2ccccc2)c2ccc(NC(C)=O)cc21	14.4	21.8	-10.6	27.8	76.1*	25.6	77.5*	31.4*	9.3
CCCCOC(=O)/C=C/c1ccc(OC(=O)OC)c(OC(=O)OC)c1	-14.1	-58.9	13.8	-32.0	61.9*	-103.6	45.6*	11.4	36.8*
O=C(c1ccoc1)N1CCN(c2cc(-c3ccccc3)nc3cc(-c4ccccc4)nn23)CC1	13.6	-8.5	11.4	0.3	·	13.5	·	·	·
COc1ccc2c(c1)C(CC(C)=O)N(c1ccc(-c3cnc(OC)nc3)cc1)C(c1ccsc1)=C2 (stereo not drawn)	-4.8	·	-3.6	·	·	-12.9	·	·	·
O=C1C=CC2(O[C@H](c3ccccc3)[C@@H](c3ccccc3)O2)[C@H](Sc2ccccc2O)C1	86.6*	-78.9	37.5	-131.2	22.9	30.9	·	·	·
C/C(=N\NC(=O)c1ccccc1O)c1c(O)cc(C)oc1=O	-4.4	-8.7	-42.6	-48.2	58.3*	-61.6	4.1	-2.3	-39.8
CCOCC(=O)Nc1nc2ccc(C)cc2s1	-40.1	-54.9	-83.3	-113.1	-61.4	-105.8	·	·	·
Cc1[nH]c(C)c(S(=O)(=O)NCc2ccccc2Cl)c1C(=O)N1CCCC1	-3.8	10.3	-6.3	6.2	58.3*	-0.9	14.7	6.5	-1.7
O=C(CSc1nnc(-c2cccnc2)n1-c1ccc(Cl)cc1)Nc1cccc2ccccc12	9.7	·	-21.7	·	·	·	·	·	·
COc1ccc2c(c1OC)C(=O)OC2C1c2c(cc3c(c2OC)OCO3)CCN1C (stereo not drawn)	-6.8	4.4	-6.4	-3.8	50.8	6.8	33.9	17.1	-5.7
SMILES	COUP-TFII inh	SRC3 inh	NCOA2 inhibitor	NCOA1 inh	Gli-Sufu block	NR5A2 inv ag	Gli-Sufu confirm	SufuKO cytotox	Wnt3a counter
O=C(Nc1ccc(N2CCN(c3ccc(C(F)(F)F)cn3)CC2)nc1)c1cccs1	8.2	1.7	20.7	9.5	22.9	-10.7	·	·	·
CC1=NN(C(N)=S)C(=O)C1N=Nc1ccc(O)cc1 (stereo not drawn)	-12.8	-35.5	4.5	-30.9	57.4*	-20.6	39.4	11.2	-62.9
CCOc1ccc2[nH]c3c(N4CCc5ccccc5C4)ncnc3c2c1	14.3	16.8	-0.6	5.5	22.9	-2.8	·	·	·
c1ccc(C[n+]2cccc(-c3ccccc3)c2)cc1	-5.9	11.1	-7.7	21.9	57.0*	5.1	57.5*	15.3	10.3
O=C(Nc1ccccc1)N1CCC(C(=O)N2CCCC(C(F)(F)F)C2)CC1 (stereo not drawn)	21.5	-4.4	-0.3	1.9	92.2*	-20.4	22.6	14.1	-46.6
CC(C)n1nnnc1C1(C)CCSCC(=O)N1Cc1cccc(C(F)(F)F)c1 (stereo not drawn)	1.5	·	7.1	·	·	·	·	·	·
O=S1(=O)c2ccc(N3CCSCC3)cc2Oc2ccccc2CN1Cc1cn(Cc2cccc(C(F)(F)F)c2)nn1	-0.7	·	12.7	·	·	·	·	·	·
CC1(C)c2ssc(=S)c2-c2ccccc2N1C(=O)CSC1=NCCS1	3.3	22.8	-0.1	8.6	11.4	-3.1	·	·	·
CCc1cc2c(nc1CC)CCCN2CCOC	15.8	·	-17.5	·	·	·	·	·	·
NC(=O)C12NC(Cc3ccccc31)c1ccccc12 (stereo not drawn)	-1.1	·	4.9	·	·	·	·	·	·
COC(=O)C1=C(C)N(Cc2cccc(C(F)(F)F)c2)C(=NCC2CC2)NC1c1cccc(Cl)c1 (stereo not drawn)	-17.9	·	-0.7	·	·	·	·	·	·
O=C(NN=Cc1ccco1)C(=O)Nc1cccc(C(F)(F)F)c1	0.0	·	-0.1	·	·	·	·	·	·
COc1ccc(NC(=O)/C=C/c2ccc(S(=O)(=O)N3CCOCC3)cc2)cc1	-6.8	-7.5	14.1	-5.0	1.2	-2.7	·	·	·
c1ccc(-c2nn(-c3ccccc3)[n+](-c3ccccc3)n2)cc1	31.2	43.1	14.3	37.5	63.3*	49.0	66.7*	13.5	32.8*
COc1ccc(OC)c(NC(=O)Cc2nn(C)c(=O)c3ccccc23)c1	18.1	12.8	-2.1	-14.6	15.6	12.2	·	·	·
O=C(COc1ccc(Cl)cc1Cl)OCC(=O)N1CCCc2ccccc21	14.1	-5.4	8.5	5.8	8.5	-6.6	·	·	·
COc1ccc(-c2c(C)nc3c(-c4ccc(F)cc4)cnn3c2N)cc1	-42.4	-60.6	-30.8	-54.0	-9.2	-31.4	·	·	·
